Assay results from PubChem BioAssay (NCATS).
“And” between values parts separate entries of the source, which are not always exact repeats. Equal entries are not always repeated. Results filed as inconclusive are left out. Entries that show only a call come without a potency. The source made the active and inactive calls. The call rests on the fitted dose curve; in most records, active means well fitted inhibition curve with a large enough effect; inconclusive means small, poorly fitted or top-dose-only effect; inactive means no such curve, though single readings can be large or run the other way. *1 amine or outer side, *2 acyl side, *3 side chain or, on linkers, in order; H or OH if unused. Where a SMILES comes first, the peptide text is derived from it. Bridges are numbered along the chain shown (N, C = ends). [ ]: non-standard residue; d: D form. The star is where a group is joined. ξ: configuration not given here. X10 = NC1=NCCC(C(N[*:1])C(=O)[*:2])N1; ΔAla(3-NHCONH2) = NC(=O)NC=C(N)C(=O)O; ξβ3hOrn = NCCCC(N)CC(=O)*; Dap = NC[CH](N)C(=O)O

Experiment: Primary qHTS for inhibitors of nuclear receptor binding SET domain protein 2 (NSD2) in an RCH-ACV wild type WT cells (2C) (AID 1645877); further: nearly all actives have a fitted effect of over 70% in size
Settings: RCH-ACV (leukaemia line) NSD2 WT (2C) viability, CellTiter-Glo, 72 h; series mostly up to 44.9 µM
Source text: Assay Provider: Jonathan D. Licht, MD
University of Florida College of Medicine, Gainesville, FL
Mutations in epigenetic regulators are common in relapsed pediatric acute lymphoblastic leukemia (ALL). Here, we uncovered the mechanism underlying the relapse of ALL driven by an activating mutation of the NSD2 histone methyltransferase (p.E1099K). […] Correction of this mutation restored glucocorticoid sensitivity. The transcriptional response to glucocorticoids was blocked in NSD2 mutant cells due to depressed glucocorticoid receptor (GR) levels and the failure of glucocorticoids to autoactivate GR expression. […] Pre-treatment of NSD2 p.E1099K cell lines and PDX samples with PRC2 inhibitors reversed glucocorticoid resistance in vitro and in vivo.
High-throughput drug screening of isogenic RCH-ACV cell lines was performed at the National Center for Advancing Translational Science (NCATS), National Institutes of Health as previously described (1). Briefly, isogenic RCH-ACV NSD2 p.E1099K mutant (9B) and WT cells (2C) were plated at 500 cells/well in a 1536-well plate with a 72-hour incubation with compounds prior to addition of CellTiter-Glo to assess cell viability. NCATS libraries screened include: NPC, MIPE 5.0, Kinase and NPACT. To determine compound activity in the qHTS assay, the concentration-response data for each sample was plotted and modeled by a four-parameter logistic fit yielding IC50 and efficacy (maximal response) values. The area under the curve (AUC) of the dose-response curve ensures both efficacy (magnitude of cell killing) and potency (concentration that elicits cell killing) are accounted for in the analysis of activity.
1. Tobie D Lee, Olivia W Lee, Kyle R Brimacombe, Lu Chen, Rajarshi Guha, Sabrina Lusvarghi, Bethilehem G Tebase, Carleen Klumpp-Thomas, Robert W Robey, Suresh V Ambudkar, Min Shen, Michael M Gottesman, Matthew D Hall. A High-Throughput Screen of a Library of Therapeutics Identifies Cytotoxic Substrates of P-glycoprotein. Mol Pharmacol. 2019, Nov;96(5):629-640.

SMILES	Potency	outcome
CC(NN)c1ccccc1 (stereo not given)	inactive	
N#Cc1cc(NC(=O)C(=O)O)c(Cl)c(NC(=O)C(=O)O)c1	inactive	
Nc1ncnc2c1ncn2Cc1c(F)cccc1Cl	inactive	
COC(=O)CCCCC(CCSS/C(CCO)=C(\C)N(C=O)Cc1cnc(C)nc1N)SC(C)=O (stereo not given)	inactive	
C[C@H]1C[C@H]2[C@@H]3CCC4=CC(=O)C=C[C@]4(C)[C@H]3C(=O)C[C@]2(C)[C@@]1(O)C(=O)CO	inactive	
OC1(c2ccccc2)CCNCC1	inactive	
CCOC(=O)c1ccc(O)c(O)c1	13.3 µM (active)	
CCn1ccc(NS(=O)(=O)c2ccc(N)cc2)nc1=O	inactive	
C/C(=N\O)[C@@H](C)NCC(C)(C)CN[C@H](C)/C(C)=N/O	inactive	
CC(NCCC(c1ccccc1)c1ccccc1)c1ccccc1 (stereo not given)	18.8 µM (active)	
NCCCC(N)CC(=O)NCC1NC(=O)C(CO)NC(=O)C(N)CNC(=O)C(C2CCN=C(N)N2)NC(=O)C(=CNC(N)=O)NC1=O (stereo not drawn) (H-[Dap]S[Dap](ξβ3hOrn)[ΔAla(3-NHCONH2)][X10]; lactam 1-C; configuration not given here)		inactive [at 0.588 µM]
CCOC(=O)CN1CCCC1=O	inactive	
C/C(=N/NC(=O)c1ccncc1)C(=O)O	inactive	
CCCC(=O)O[C@]1(C(=O)CCl)[C@@H](C)C[C@H]2[C@@H]3CCC4=CC(=O)C=C[C@]4(C)[C@@]3(F)C(=O)C[C@@]21C	0.0007 µM (active)	
Nc1ccc2c(c1)CN1C(=O)c3ccccc3C1=N2	8.2 µM (active)	
C[C@@H]1C[C@H]2[C@@H]3CCC4=CC(=O)C=C[C@]4(C)[C@@]3(F)[C@@H](O)C[C@]2(C)[C@@]1(O)C(=O)COC(=O)c1ccncc1	inactive	
CCN(CC)CC(=O)Nc1c(C)cccc1C(=O)OC	inactive	
COC(=O)/C=C(/C)N	inactive	
O=C1c2ccccc2CCc2ccccc21	inactive	
CC(C)C(C)(C)C(C)(C)C(C)(C)S	inactive	

SMILES	Potency	outcome
CC(C)NC(=O)c1ccc(C=O)cc1	inactive	
O=C(OCCN1CCOCC1)c1cccnc1Nc1cccc(C(F)(F)F)c1	inactive	
CC(C)=CCC/C(C)=C/CC/C(C)=C/C(=O)OCC(=O)[C@@]1(O)CC[C@H]2[C@@H]3CCC4=CC(=O)C=C[C@]4(C)[C@H]3[C@@H](O)C[C@@]21C	4.73 µM (active)	
CCOC(=O)NNc1nncc2ccccc12	inactive	
Nc1cc(C(F)(F)F)ccc1S	15 µM (active)	
O=c1[nH]c2ccccc2c(=O)n1CCCl	inactive	
Cc1cc(OCCOCC[N+](C)(C)Cc2ccccc2)ccc1C(C)(C)CC(C)(C)C	1.19 µM (active)	
CC1(C)S[C@@H]2[C@H](NC(=O)C(c3ccccc3)S(=O)(=O)O)C(=O)N2[C@H]1C(=O)O (stereo not given in full)	inactive	
CC(C)(C)NCC(O)COc1ccccc1OCC1CCCO1 (stereo not given)	inactive	
Nc1ccc([N+](=O)[O-])c(C(F)(F)F)c1	inactive	
Oc1ccccc1-c1nnco1	inactive	
O=C(NO)c1ccccc1	25.9 µM (active)	
C[C@H]1NCc2cc(-c3ccc4c(=O)c(C(=O)O)cn(C5CC5)c4c3OC(F)F)ccc21	inactive	
CCCCN(CCN(CCCC)C(=O)N1CCOCC1)C(=O)N1CCOCC1	inactive	
COC(=O)c1cc(S(N)(=O)=O)ccc1OC	inactive	
COc1c(C)c2c(c(O)c1C/C=C(\C)CCC(=O)OCCN1CCOCC1)C(=O)OC2	0.376 µM (active)	
Cc1cccc(C)c1NC(=O)c1cc(S(N)(=O)=O)c(Cl)cc1O	inactive	
CN(C)CCCOC1(Cc2ccccc2)CCCCCC1	inactive	
O=C(O)c1cn(C2CC2)c2cc(Cl)c(F)cc2c1=O	inactive	
CC1(C)O[C@@H]2C[C@H]3[C@@H]4CCC5=CC(=O)C=C[C@]5(C)[C@@]4(F)[C@@H](O)C[C@]3(C)[C@]2(C(=O)CO)O1	59.6 nM (active) and 13.2 nM (active)	
